From PubChem BioAssay
Active and inactive are the calls of the source. Unless noted, the rule behind the calls is not given here.

Experiments:
[1] = system: Wnt5a (protein binding on small-molecule microarray); assay: small molecules binding Wnt5a protein – biophysical, small-molecule microarray, 635/667 nm fluorescence, primary screen (AID 1142); settings: 635 nm fluorescence, higher = more signal;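 note: fluorescence read at 667 nm with signal to noise per printed feature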
[2] = ATP-based viability of Huh7 replicon cells – cell-based, CellTiter-Glo luminescence, basal, 48 h, cytotoxicity control for HCV replication inhibitor project, primary screen (AID 1143); settings: higher = more signal, called active from +8 up or from −8 down;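 note: Huh7 hepatoma cells carrying a hepatitis C replication reporter with no stimulus; test concentration not given here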
[3] = Pseudomonas biofilm growth suppression – PAO1 strain, BacTiter-Glo luminescence, LB-PBS, primary screen (AID 1144); settings: P. aeruginosa PAO1 biofilm, 12 h, higher = more signal
[4] = basal CRE-LacZ reporter activity in PC12 – cell-based, unstimulated, primary screen (AID 1145); settings: no forskolin, luminescence, 4.5 h, higher = more signal, called active from +8 up or from −8 down
[5] = forskolin-driven CRE-LacZ activity in PC12 – cell-based, CRE-LacZ reporter, forskolin-stimulated, primary screen (AID 1146); settings: luminescence, 4.5 h, higher = more signal, called active from +8 up or from −8 down;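 note: PC12 cells with 6xCRE LacZ reporter stimulated by forskolin 10 µM; beta-galactosidase reporter signal reflecting CREB driven transcription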
[6] = molecular target: Streptavidin (Streptomyces avidinii) (UniProt P22629); assay: compounds binding control protein streptavidin – biophysical, small-molecule microarray, 635/667 nm fluorescence, artefact control for SMM compound annotation, primary screen (AID 1147); settings: higher = more signal;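 note: signal reflects streptavidin binding to arrayed compounds as a control protein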
Sequence of Streptavidin (Streptomyces avidinii) (P22629 whole entry, looked up): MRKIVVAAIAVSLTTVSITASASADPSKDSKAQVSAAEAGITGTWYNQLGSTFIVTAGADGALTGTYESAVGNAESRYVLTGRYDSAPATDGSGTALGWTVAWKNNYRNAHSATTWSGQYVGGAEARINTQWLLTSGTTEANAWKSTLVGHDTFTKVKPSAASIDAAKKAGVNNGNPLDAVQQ

[7] = probe aInhba binding on compound microarray – biochemical, small-molecule microarray, 635/667 nm fluorescence, primary screen (AID 1148); settings: higher = more signal;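 note: score merges 667nm spot fluorescence with signal-to-noise for antibody binding to printed compounds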
[8] = molecular target: Torsin-1A (Homo sapiens) (UniProt O14656); assay: TOR1A wild-type binding on microarray – cell lysate, small-molecule microarray, lysate, 635/667 nm, primary screen (AID 1149); settings: COS7 hTOR1A-WT lysate, 635 nm fluorescence, higher = more signal
Sequence of Torsin-1A (Homo sapiens) (O14656 whole entry, looked up): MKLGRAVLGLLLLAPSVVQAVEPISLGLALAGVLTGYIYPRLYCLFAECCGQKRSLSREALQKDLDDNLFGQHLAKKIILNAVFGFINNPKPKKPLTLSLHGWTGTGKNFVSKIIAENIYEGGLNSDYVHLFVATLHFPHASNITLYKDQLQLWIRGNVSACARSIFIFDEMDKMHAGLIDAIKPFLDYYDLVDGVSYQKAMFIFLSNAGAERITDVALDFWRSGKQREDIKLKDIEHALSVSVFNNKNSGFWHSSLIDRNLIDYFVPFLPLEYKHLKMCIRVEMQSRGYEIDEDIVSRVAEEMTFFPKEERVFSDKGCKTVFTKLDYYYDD

[9] = molecular target: Torsin-1A (Homo sapiens) (UniProt O14656); assay: torsin A mutant lysate binding on microarrays – cell lysate, small-molecule microarray, COS7 lysate, 635/667 nm fluorescence, primary screen (AID 1150); settings: COS7 hTOR1A mutant lysate, 635 nm fluorescence, higher = more signal;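 note: score pools 667 nm emission and signal to noise measuring lysate protein binding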
[10] = system: Sonic hedgehog protein (Shh); assay: Sonic hedgehog microarray binding compounds – biochemical, small-molecule microarray, 635/667 nm fluorescence, primary screen (AID 1151); settings: 635 nm fluorescence, higher = more signal;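 note: Shh protein binding to compounds spotted on small-molecule microarray slides; score combines spot fluorescence intensity with signal-to-noise across triplicate slides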

Row | Compound | composite z-score [1] | z-score [2] | z-score [3] | z-score [4] | z-score [5] | composite z-score [6] | composite z-score [7] | composite z-score [8] | composite z-score [9] | composite z-score [10]
1 | CN(C)CCCCNC(=O)[C@H]1C[C@H]2C(=O)N[C@@H](CCCCN(C)C)C(=O)N2[C@H]1c1ccc(O)cc1 | 0.215 | -1.14 (inactive) | -0.889 (inactive) | -1.61 (inactive) | -0.252 (inactive) | 0.165 | -0.206 | 0.464 | 0.282 | 1.29
2 | O=C(NCC(F)(F)F)[C@@H]1c2ccccc2C(=O)N(Cc2cc(C(F)(F)F)cc(C(F)(F)F)c2)[C@H]1c1ccc(CO)cc1 | 0.362 | -1.49 (inactive) | -0.483 (inactive) | 0.701 (inactive) | -1 (inactive) | -0.49 | 0.0074 | 0.325 | 0.201 | 0.363
3 | C=CC[C@@]1(C(=O)NCCCOC)N=C(c2ccc(OCCCO)cc2)O[C@@H]1c1ccccc1CN=[N+]=[N-] | 0.645 | -3.72 (inactive) | -0.584 (inactive) | -0.45 (inactive) | -0.48 (inactive) | 0.706 | 0.0921 | 0.112 | 0.734 | 0.0532
4 | CC(C)(C)OC(=O)CC[C@]1(C(N)=O)N=C(c2ccc(OCCCO)cc2)O[C@H]1c1ccccc1N=[N+]=[N-] | 0.641 | -0.284 (inactive) | 0.303 (inactive) | 1.05 (inactive) | -0.677 (inactive) | 1.49 | 0.0966 | 0.448 | 0.424 | -0.74
5 | COc1cc(Cc2cc3c(c(-c4ccccc4)n2)[Si](C(C)C)(C(C)C)OC3)cc(OC)c1OC | 0.26 | -0.324 (inactive) | -0.546 (inactive) | -0.113 (inactive) | -0.437 (inactive) | 1.89 | 0.161 | -0.226 | -0.141 | 0.143
6 | C[C@]1(C(=O)NCC(F)(F)F)c2ccccc2C(=O)N(Cc2cc(C(F)(F)F)cc(C(F)(F)F)c2)[C@H]1c1ccc(CO)cc1 | -0.127 | -0.286 (inactive) | 0.878 (inactive) | 0.324 (inactive) | 0.0167 (inactive) | -0.7 | -0.0963 | -0.469 | -0.34 | -0.21
7 | COC(=O)[C@]1(Cc2ccccc2N=[N+]=[N-])N=C(c2ccc(OCCCO)cc2)O[C@@H]1c1ccccc1CN=[N+]=[N-] | 0.65 | -3.74 (inactive) | -0.923 (inactive) | -0.137 (inactive) | 0.0992 (inactive) | 0.127 | 0.122 | 1.12 | 0.085 | 0.754
8 | C=CC[C@]1(C(=O)NCC(O)CO)N=C(c2ccc(OCCCO)cc2)O[C@H]1c1ccccc1CN=[N+]=[N-] (stereo not given in full) | 0.176 | -0.627 (inactive) | 0.381 (inactive) | 0.652 (inactive) | -0.163 (inactive) | 0.184 | 0.249 | 0.598 | 2.58 | -0.803
9 | CN1C(=O)C2C=CC(C(O)c3ccc(I)cc3)N(N(c3ccccc3)c3ccccc3)C2C1=O (stereo not given) | -0.268 | -0.619 (inactive) | 0.257 (inactive) | -0.136 (inactive) | 0.58 (inactive) | 0.609 | -0.0581 | -0.728 | -0.545 | -0.416
10 | CC1C2C(CCCO)=CC(C3C(=O)N(C)C(=O)C23)N1Cc1cccc(OC(F)(F)F)c1 (stereo not given) | 0.164 | -0.293 (inactive) | 0.403 (inactive) | -0.0142 (inactive) | -0.733 (inactive) | 2.22 | 0.143 | 0.76 | 1.47 | 0.113
11 | CCOC(=O)C[C@H]1[C@H](OC(=O)Cc2ccc3c(c2)OCO3)[C@@H](NC(=O)CC(C)C)c2cc(OCCCO)ccc2N1C(=O)c1ccc2ccccc2n1 | 0.25 | -3.23 (inactive) | 0.0536 (inactive) | 7.92 (inactive) | 0.812 (inactive) | 0.23 | -0.0331 | 0.384 | -0.147 | 0.458
12 | CCOC(=O)C[C@H]1[C@H](OC(=O)c2ccccc2-c2ccccc2)[C@@H](NC(=O)CC(C)C)c2cc(OCCCO)ccc2N1C(=O)c1ccccc1 | 0.167 | -0.715 (inactive) | -0.829 (inactive) | 1.94 (inactive) | -0.103 (inactive) | -0.31 | -0.0178 | -0.278 | -0.161 | 1.51
13 | CC(C)C(=C=CC[C@H](O)c1cccc(OCCO)c1)C[C@H](O)c1ccccn1 | -0.103 | -0.667 (inactive) | -1.06 (inactive) | 2.25 (inactive) | 0.42 (inactive) | -0.502 | -0.0986 | -0.256 | 0.0951 | 1.45
14 | COCCCNC(=O)[C@@]1(Cc2ccccc2I)c2ccccc2C(=O)N(Cc2ccccc2OC)[C@H]1c1ccc(CO)cc1 | -0.43 | -3.39 (inactive) | 0.767 (inactive) | 0.531 (inactive) | -0.797 (inactive) | -0.67 | -0.162 | 0.884 | 0.431 | -0.845
15 | CC(C)C[C@H]1NC(=O)CNC(=O)[C@@]23C(=O)N[C@@H](Cc4ccccc4)C2[C@H](C)[C@@]2(C)O[C@H]2C3/C=C/C/C=C\CNC1=O (stereo not given in full) | -0.0443 | 0.0643 (inactive) | -0.0124 (inactive) | 0.483 (inactive) | 0.201 (inactive) | -0.185 | -0.0719 | -0.0633 | 0.129 | 1.93
16 | O=C1c2ccccc2[C@](Cc2ccccc2I)(C(=O)NCCN2CCOCC2)[C@H](c2ccc(CO)cc2)N1Cc1ccccc1C(F)(F)F | 0.0104 | -3.41 (inactive) | 0.588 (inactive) | 0.0909 (inactive) | 0.655 (inactive) | 0.515 | -0.038 | 0.717 | 0.469 | 0.468
17 | COc1ccc(C(O)C2C=CC3C(=O)N(C)C(=O)C3N2Nc2ccccc2)cc1 (stereo not given) | -0.0927 | -2.05 (inactive) | -0.371 (inactive) | -0.143 (inactive) | 0.459 (inactive) | 1.41 | 0.195 | 0.271 | 0.994 | 0.011
18 | COC(=O)C[C@H]1O[C@]2(C(=O)N(C)c3ccccc32)[C@@H](C)[C@@H]1[Si](C)(C)c1ccccc1 | 0.148 | -4.59 (inactive) | 0.115 (inactive) | -0.141 (inactive) | -0.477 (inactive) | 1.02 | -0.204 | 0.262 | 0.395 | 1.65
19 | [N-]=[N+]=NCc1ccccc1C[C@@]1(C(=O)NCCN2CCOCC2)N=C(c2ccc(OCCCO)cc2)O[C@@H]1c1ccccc1 | 0.366 | -3.38 (inactive) | 0.505 (inactive) | 2.72 (inactive) | 0.847 (inactive) | 1.11 | 0.302 | 0.271 | 0.57 | 0.34
20 | COc1c(C)cc(-c2nc(-c3ccccc3)c3c(c2C)CO[Si]3(C(C)C)C(C)C)cc1C | 0.302 | -0.59 (inactive) | 0.306 (inactive) | 0.54 (inactive) | 0.456 (inactive) | -0.0316 | -0.0604 | -0.0284 | 0.0463 | 0.419
21 | C=C(CC1([C@@H](NP(=O)(c2ccccc2)c2ccccc2)[C@H]2C[C@@H]2CCCC)CC1)c1cccc(OC)c1 | 0.0445 | -1.65 (inactive) | 0.496 (inactive) | 0.0109 (inactive) | 0.276 (inactive) | 0.566 | 0.0227 | -0.547 | -0.302 | -0.836
22 | COc1cc(CO)cc(I)c1O[C@H]1C=C(C(=O)NCCO)C[C@@H](N(CCN2CCOCC2)C(=O)C2CCCO2)[C@@H]1O (stereo not given in full) | -0.103 | 0.0418 (inactive) | -0.137 (inactive) | 0.497 (inactive) | -1.04 (inactive) | -0.0582 | -0.256 | 0.404 | 0.0245 | -0.203
23 | C=CCC(OC(C)=O)[C@@H]1[C@@H](N(Cc2ccc(-c3ccccc3)cc2)C(=O)Cc2ccc(OC)cc2)c2cc(OCCCO)ccc2N1C(=O)Cc1ccc(OC)cc1 (stereo not given in full) | 0.0361 | -1.79 (inactive) | 1.04 (inactive) | 0.642 (inactive) | 0.482 (inactive) | 0.222 | 0.169 | 0.172 | 0.212 | 0.363
24 | C=C(COC)C(=O)CC[C@H](OC(C)=O)c1ccc(CO)o1 | -0.0261 | -2.28 (inactive) | -0.824 (inactive) | -0.0884 (inactive) | 0.464 (inactive) | -0.0888 | -0.101 | -0.675 | -0.337 | 1.55
25 | COc1ccc(-c2cc3c(c(CCc4ccccc4)n2)[Si](C(C)C)(C(C)C)O[C@H]3c2ccccc2)cn1 | -0.143 | -0.248 (inactive) | -0.113 (inactive) | 4.67 (inactive) | -0.0122 (inactive) | 0.547 | -0.0762 | -0.719 | -0.534 | 0.431
26 | C=CCNC(=O)[C@H]1[C@@H]2C(=O)O[C@@H](c3ccccc3)[C@@H](c3ccccc3)N2[C@@H](c2ccc(O)cc2)[C@]12C(=O)N(C(=O)OCCOC)c1ccc(C#Cc3ccc(OC)cc3)cc12 | 0.334 | -2.17 (inactive) | 0.649 (inactive) | -0.195 (inactive) | 1.43 (inactive) | 0.21 | 0.153 | 0.0502 | 0.651 | 1.21
27 | CC[C@@H](O[Si](C#C[Si](C(C)C)(C(C)C)C(C)C)(C(C)C)C(C)C)c1cn([C@H](C)c2ccccc2)nn1 | -0.026 | 0.428 (inactive) | -0.0357 (inactive) | -0.374 (inactive) | 0.266 (inactive) | 0.693 | -0.0044 | 0.398 | 0.458 | 0.634
28 | COc1ccc(NN2C(C(O)c3ccccc3)C=CC3C(=O)N(C4CCCCC4)C(=O)C32)cc1 (stereo not given) | 0.272 | -2.44 (inactive) | -1.71 (inactive) | 0.127 (inactive) | 1.65 (inactive) | 0.929 | 0.19 | 0.473 | 0.37 | 0.871
